Measurements: PubChem BioAssay (NCI)
The panel holds about 83,000 compounds, 20% with a hit somewhere; the sample as a whole holds those more often.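 Each cell line was grown in a 96-well plate and treated with one concentration of compound for 48 hours. Values below 10 were considered active.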 Unmarked numbers belong to inactive results. Active and inactive are the calls of the source.

Test system: T-47D breast
Experiment: NCI-60 one-dose screen, 48 h (100 = growth as untreated, 0 = no growth, -100 = all killed)
Conditions: 10 µM unless noted
Description: Growth inhibition of the T-47D human tumor cell line is measured as a screen for anti-cancer activity. Cells are grown in 96 well plates and exposed to the test compound for 48 hours. Compounds are tested at a single concentration, which is 10^-5 M for most compounds. The reported endpoint is percent growth (GI% or GIPRCNT), where numbers from 0 - 100% represent growth inhibition, and numbers from -100% - 0 represent cell death. For example, a value of 40 represents 60% growth inhibition. A value of 0 means no net growth occurred over the course of the experiment. A value of -40 indicates 40% of cells at the beginning of the experiment died by the end of the experiment. A value of -100 means all cells are dead at the end of the experiment.
NCI-60 Human Tumor Cell Lines Screen was performed using the standard one-dose NCI protocol, which is described in more detail at https://dtp.cancer.gov/discovery_development/nci-60/default.htm.
Compounds with GIPRCNT values below 10 were considered active. Activity score was based on GIPRCNT using the following formula: […]
Score is 0 for GIPRCNT values of 100 or above, 50 for GIPRCNT values of 0, and 100 for GIPRCNT values of -100.

Compound	growth
Cc1ccc2c(n1)C(=O)C(Cl)=C(Nc1ccc(C(F)(F)F)cc1)C2=O	-25.5% (active)
Cc1ccc(-c2nc(SCC(=O)c3ccccc3)nc(Nc3ccc(S(N)(=O)=O)cc3)c2C#N)cc1	83.9%
COc1ccc(OC)c(NC(=O)CCCCCCNC(=O)C(O)(O)C(F)(F)F)c1	22.4%
CCNC(=O)Oc1ccc(/C(=C(/C)c2ccc(OC)cc2)c2ccc(OCCN3CCCCCC3)cc2)cc1	26.6%
COC(=O)[C@@H](Cc1c[nH]c2ccccc12)NC(=O)CCCCOc1cc(O)c2c(=O)cc(-c3ccccc3)oc2c1	59.7%
NC(N)=NS(=O)(=O)c1ccc(N=Nc2c(N)nn(-c3ccc([N+](=O)[O-])cc3[N+](=O)[O-])c2N)cc1	104%
CC(C)(C)Nc1nc2c(OCCc3ccccc3)cccn2c1-c1cccc(Oc2ccccc2)c1	8.72% (active)
Cn1cc(-c2nnc(N)nc2-c2c[nH]c3ccc(F)cc23)c2cc(Br)ccc21	29.4%
CCc1cccc2c3c(sc12)C(c1ccc(F)cc1)C(C#N)=C(/N=C/c1ccc(Cl)cc1)O3 (stereo not given)	30.7%
CNC(=O)c1cc(Oc2ccc3c(c2)sc2nc(-c4ccc(N(C)C)cc4)cn23)ccn1	45.2%
O=C1[C@H]2Cc3c([nH]c4ccccc34)[C@H](c3ccc(Cl)cc3)N2C(=O)CN1C1CCN(CC2CCCCC2)CC1	93%
CC(=C(c1ccc(OCCCN(C)C)cc1)c1ccc(OCCCN(C)C)cc1)c1ccc(Cl)cc1	74.9%
CCCCCCOC(=O)c1cc(-c2ccc(F)cc2)nc2ccccc12	88.8%
Cc1ccc(NC(=O)/C=C/c2ccc(OCCCOc3ccc4c(C)cc(=O)oc4c3)cc2)cc1	70.3%
CC/C(=C(/c1ccc(Cl)cc1)c1ccc(OCCN)cc1)c1ccccc1	93.1%
CCN(CC)CCOc1ccc(C(=C(C)Cc2ccc(OC)cc2)c2ccc(OCCN(CC)CC)cc2)cc1	64.2%
CCCC[n+]1ccc(SCC(=O)n2ccc3ccccc32)c2ccccc21	73.3%
C#CCOc1ccc(-c2csc(NC(=O)C=C)n2)cc1NS(=O)(=O)c1cccc2c(N(C)C)cccc12	60.7%
CC(=C(c1ccc(OCCN(C)C)cc1)c1ccc(OCCN(C)C)cc1)c1ccc(Cl)cc1	-53.7% (active)
COc1ccc2c(c1)c(/C=N/Nc1ccnc3cc(Cl)ccc13)cn2C	-64.1% (active)

Compound	growth
Oc1ccc(-c2nc3ccc(/C(=N\N=C\c4ccc(Cl)cc4)c4ccccc4)cc3[nH]2)cc1	79.9%
N#Cc1c(-c2cccs2)cc(-c2cnccn2)nc1SCC(=O)N/N=C/c1cccs1	50.1%
C=C(C)[C@@H]1CC[C@]2(C(=O)O)CC[C@]3(C)[C@H](CC[C@@H]4[C@@]5(C)C/C(=C/c6ccccn6)C(=O)C(C)(C)[C@@H]5CC[C@]43C)[C@@H]12	19%
Fc1ccc(-c2cn3c(-c4c[nH]c5ccc(Br)cc45)csc3n2)cc1	66.3%
Fc1cc(F)cc(NNC(=S)c2ccccc2)c1	-2.7% (active)
COc1cc2oc(-c3cccc(NC(=O)c4cccc([N+](=O)[O-])c4)c3)cc(=O)c2c(OC)c1OC	54.3%
O=C(COc1ccc(/C=C2\C(=O)Nc3ccc(F)cc32)cc1)Nc1ccccc1	97.7%
COc1ccc(/C=N\NC(=O)c2cnn(CC(O)c3ccccc3)c2N)cc1OCc1ccc(Cl)cc1 (stereo not given)	56.9%
Cc1ccc(/C(N)=N/C(N)=N/c2nc3ccccc3s2)cc1	80.9%
O=C1[C@@H]2Cc3c([nH]c4ccccc34)[C@@H](c3ccc(Cl)cc3)N2C(=O)CN1C1CCN(Cc2c(F)cccc2F)CC1	56.8%
CCC(=C(c1ccc(OCCN2CCCCCC2)cc1)c1ccc(OCCN2CCCCCC2)cc1)c1ccc(Cl)cc1	27.1%
COc1cc(C(=O)c2cc(C(C)=O)c3c(C)cccn23)cc(OC)c1OC	81.8%
COc1ccc(C2CC(c3cccc(OCCCCOc4cccc(C5=NOC(c6ccc(OC)cc6)C5)c4)c3)=NO2)cc1 (stereo not given)	73.7%
CSc1ccc(/C(=N/N=C(N)N)c2ccc(Cl)cc2)cc1	50.5%
Cc1ccc2c(n1)C(=O)C(Cl)=C(Nc1cccc(C(=O)OC(C)(C)C)c1)C2=O	59.1%
CCCC/C(=C\c1ccc(O)c(O)c1)C(=O)NC(Cc1ccccc1)C(=O)C(=O)NCCc1ccc(OC)cc1 (stereo not given)	94.9%
Cc1ccc(CSC2=C(Cl)CN(c3ccc(Cl)cc3)C2=O)cc1	96.5%
Cc1cc(NS(=O)(=O)c2ccc(NC(=O)CSc3nc4ccccc4c(=O)n3-c3ccccc3)cc2)no1	90%
O=C(/C=C/c1cccc(F)c1)c1cccc(OCCCCOc2cccc(C(=O)/C=C/c3cccc(F)c3)c2)c1	105%
C#CCOc1ccccc1/C=N/Nc1nc(-c2ccc(Cl)cc2)cs1	71.9%
